Source: PubChem
The full list was thinned out, with hits kept by preference.
Tg IFNy HTS – T. gondii growth inhibition under IFN-gamma; Toxoplasma gondii growth in IFN-gamma-treated host cells; hits give low values; activity change, negative = inhibition, % (test concentration not listed); actives 3.8% (n = 69,000); in the data active means activity change below about -70%, passing the limit was not always enough;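 further: host cells are HeLa cells infected with Toxoplasma gondii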
Active calls of the source: *; ! = a repeat was not active.

What do the screens show for `C[C@@H]1CN([C@@H](C)CO)S(=O)(=O)c2ccc(-c3cccc(C#N)c3)cc2O[C@H]1CN(C)C(=O)c1ccccc1`?
Tg IFNy HTS: -99*

How did O=C(Nc1cnn(Cc2cccc(F)c2)c1)C1OCCc2ccccc21 (centres undefined) do in these assays?
Tg IFNy HTS: -97*

What do the screens show for `COc1ccc(Cl)cc1C(=O)NCCc1sc(-c2cccc(F)c2)nc1C`?
Tg IFNy HTS: 4

What do the screens show for `O=C(CCCC(=O)NCc1cccs1)NCc1cccs1`?
Tg IFNy HTS: -39

How did CN(C)CC(=O)N1[C@@H]2c3ccc(-c4cccc(F)c4)c(=O)n3C[C@@H]2[C@@H](CO)[C@@H]1C(=O)NC1CCC1 do in these assays?
Tg IFNy HTS: -27

Results for N#C[C@H]1N[C@@H](CO)[C@@H]1c1ccc(C#CC2CCCCC2)cc1 ?
Tg IFNy HTS: -43

What do the screens show for `COc1ccc(-n2c(CCCN3CCOCC3)n[nH]c2=O)cc1`?
Tg IFNy HTS: 18

What do the screens show for `Cc1ccccc1NC(=O)c1ccc2ccc(N3CCN(C)CC3)n2c1`?
Tg IFNy HTS: -2

What do the screens show for `Cc1ccsc1C(CNC1CCN(C(=O)c2ccccc2)CC1)N(C)C` (centres undefined)?
Tg IFNy HTS: -10

How did Cc1ccc(C)c(NC(=O)C(=O)NCCc2csc(-c3ccc(Cl)cc3)n2)c1 do in these assays?
Tg IFNy HTS: -53

How did O=C(Cc1ccc(CC(=O)c2ccccc2)cc1)c1ccccc1 do in these assays?
Tg IFNy HTS: -40

Results for O=C(c1cc2c(c3ccccc3n2CC2CC2)n1-c1ncccn1)N1CCCC(O)C1 (centres undefined) ?
Tg IFNy HTS: -10

Results for COC(=O)C[C@@H]1CC[C@@H]2[C@H](COC[C@@H](O)CN2S(=O)(=O)c2cn(C)cn2)O1 ?
Tg IFNy HTS: 20

How did CC(C)CN1C(=O)CCc2cc(NC(=O)C3CCCCC3)ccc21 do in these assays?
Tg IFNy HTS: -37

What do the screens show for `CN(Cc1ccco1)[C@H]1CN(c2ncc(F)cn2)C2CCCOC21` (some centres undefined)?
Tg IFNy HTS: 38

What do the screens show for `COc1ccc(CC(=O)Nc2ccc(-c3nc(Cn4nc(C)cc4C)c(C)o3)cc2)cc1`?
Tg IFNy HTS: -33

Results for Cc1ccc(-c2nc3c(s2)CN(S(=O)(=O)c2ccc(F)cc2F)CC3)cc1 ?
Tg IFNy HTS: -88*

What do the screens show for `O=c1[nH]nc(C(F)(F)F)n2cccc12`?
Tg IFNy HTS: -104*

How did N#Cc1cccc(-c2ccc(C3[C@@H]4CN(C(=O)Cc5ccncc5)C[C@H]3N4)cc2)c1 (some centres undefined) do in these assays?
Tg IFNy HTS: 14

What do the screens show for `CCN1c2cc(C)ccc2-n2cccc2C12CCN(C(=O)Nc1cc(F)ccc1F)CC2`?
Tg IFNy HTS: -51

How did CC(c1nc2c(s1)CCCC2)n1cnc2sc3c(c2c1=O)CCNC3 (centres undefined) do in these assays?
Tg IFNy HTS: -11

What do the screens show for `Cc1cccc(-c2nc(Cn3nnc(C(=O)NCc4cccc(Br)c4)c3C)c(C)o2)c1`?
Tg IFNy HTS: -98*

What do the screens show for `O=C(c1cc2cccnc2n(Cc2ccccc2F)c1=O)N1CCCC1`?
Tg IFNy HTS: 68

What do the screens show for `Cc1cc(C)n(Cc2nc(-c3ccc(NC(=O)CCc4ccccc4)cc3)oc2C)n1`?
Tg IFNy HTS: -69

How did CCc1ccc(S(=O)(=O)N2CCC3(CC2)NCCN=C3NCc2ccc(F)c(Cl)c2)cc1 do in these assays?
Tg IFNy HTS: -49

How did NS(=O)(=O)c1ccc(NS(=O)(=O)c2ccc(Br)cc2)cc1 do in these assays?
Tg IFNy HTS: 7

How did OC[C@@H]1[C@@H]2c3ccccc3NC[C@@H]2N1Cc1ccccc1Cl do in these assays?
Tg IFNy HTS: -12

Results for COc1ccc(-n2ccnc2-c2ccc(C#CC(C)(C)O)cc2)cn1 ?
Tg IFNy HTS: 7

Results for CCOc1ccccc1OCCN[C@H](C)Cc1ccc(OC)c(S(N)(=O)=O)c1 ?
Tg IFNy HTS: 16

Results for COc1ccc(C(=O)N2CCC(c3nc(C(=O)N4CCCC4)c(C)o3)CC2)cc1OC ?
Tg IFNy HTS: 41

Results for C[C@H]1CN([C@@H](C)CO)C(=O)c2c(c3ccccc3n2C)-c2ccccc2CO[C@H]1CN(C)C ?
Tg IFNy HTS: -18

Results for CCC(CN1CCOCC1)NC(=O)Cc1coc2cc(C)cc(C)c12 (centres undefined) ?
Tg IFNy HTS: -82*

What do the screens show for `COCC(=O)N1CCCC(C2C(=O)Nc3ccccc32)C1` (centres undefined)?
Tg IFNy HTS: 2

Results for C[C@@H]1CC=CC[C@@H](c2cccc(Cl)c2)NC(=O)[C@@H](Cc2ccccc2)N(C)C(=O)c2ccccc2O1 (mixture of isomers) ?
Tg IFNy HTS: -63

What do the screens show for `Cc1nc(-c2ccccc2)sc1C(=O)Oc1ccccc1N1CCOCC1`?
Tg IFNy HTS: -56

How did Cc1ccccc1-c1ccc2c(c1)O[C@@H](CN(C)C(=O)Nc1ccc(C(F)(F)F)cc1)[C@H](C)CN([C@@H](C)CO)S2(=O)=O do in these assays?
Tg IFNy HTS: -100*

Results for Cc1nnc(NC(=O)C2CC(=O)N(CCc3c[nH]c4ccc(Cl)cc34)C2)s1 (centres undefined) ?
Tg IFNy HTS: 45

Results for Cc1cc(C)c(NC(=O)Cn2c(=O)cc(-c3nc(C4CC4)no3)c3ccccc32)c(C)c1 ?
Tg IFNy HTS: -27

Results for Cc1[nH]n2c(=O)c3c(nc2c1-c1cccs1)CCC3 ?
Tg IFNy HTS: -11

Results for S=C(NCCc1ccccn1)NN1C2CSC1CS2 ?
Tg IFNy HTS: -84*

What do the screens show for `CC(C)(C)C(=O)C(Cc1c(F)cccc1Cl)C(=O)C(C)(C)C`?
Tg IFNy HTS: -24

How did Cc1ccc(O)c(C(CC(=O)NCc2ccco2)c2ccccc2)c1 (centres undefined) do in these assays?
Tg IFNy HTS: 33

Results for O=C(Nc1ccncc1)Nc1ccc(-c2nc(N3CCOCC3)nc(N3C4CCC3COC4)n2)cc1 ?
Tg IFNy HTS: -74*

Results for CC(=O)C1C(=O)[C@@H]2[C@H]3c4c[nH]c5cccc(c45)C[C@H]3C(C)(C)N2C1=O (some centres undefined) ?
Tg IFNy HTS: -81*!

What do the screens show for `Cc1ccc2c(c1C)-n1cccc1C1(CCN(C(=O)CCC3CCCC3)CC1)N2`?
Tg IFNy HTS: 33

Results for CC(C)Cc1cc(C(=O)N(CC#Cc2ccccc2)C2CC2)n(C)n1 ?
Tg IFNy HTS: -2

What do the screens show for `Cc1ccccc1CNC(=O)c1nc(N2CCOCC2)c2ccccc2n1`?
Tg IFNy HTS: -35

What do the screens show for `CCN1CCC(n2nccc2NC(=O)CN2C(=O)COc3c(Cl)cccc32)CC1`?
Tg IFNy HTS: 0

How did COc1ccc(Nc2nc(-c3nnc(-c4cccc(C)c4)o3)nc3ccccc23)cc1 do in these assays?
Tg IFNy HTS: inactive

How did O=C(Cn1c(=O)ccc2cc(S(=O)(=O)N3CCCC3)ccc21)N1CCN(c2ccccn2)CC1 do in these assays?
Tg IFNy HTS: -16

What do the screens show for `O=C1CC(C2CCCN(C(=O)c3cc4cccc(F)c4[nH]3)C2)Oc2ccccc21` (centres undefined)?
Tg IFNy HTS: -3

What do the screens show for `CCOc1ccc(Nc2nc(N)nc(CN3CCN(C)CC3)n2)cc1`?
Tg IFNy HTS: 31

Results for Cc1cnn(Cc2nc(-c3ccc(NC(=O)c4cc(F)ccc4Cl)cc3)oc2C)c1 ?
Tg IFNy HTS: -89*

How did CCN1C(=O)CCc2cc(NC(=O)c3cc(F)cc(F)c3)ccc21 do in these assays?
Tg IFNy HTS: 49

Results for COc1ccccc1NC(=O)Nc1ccc(-c2nc(-c3ccc(C)cc3C)co2)cc1 ?
Tg IFNy HTS: -17

Results for N#Cc1c(-c2ccccc2)cc(-c2ccc(Cl)cc2)nc1N ?
Tg IFNy HTS: 10
